# Hit rate of the full screen: of about 5,500 compounds, about 2,000 (36%) were called active. About 18% were inconclusive and are not listed. Some of the results follow. Values without a mark were called inactive. No stated cut-off is given here; in the data, active means normalized growth mostly below about 0.91 (no sharp cut-off); inconclusive means no clear call, values can overlap the other calls; inactive means mostly above about 0.92.
# Test: chemical genetic growth profiling, strain panel (AID 1159580);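 further: tested at 20 µM; growth read once vehicle control cultures reached saturation at 30 °C; 1 = growth at the plate median or of vehicle wells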
# Details: growth OD
structure (smiles),measurement,setting,value
NC(=NCCCCCCN=C(N)N=C(N)Nc1ccc(Cl)cc1)N=C(N)Nc1ccc(Cl)cc1,normalized growth,"S. cerevisiae deletion strains, locus YJR075W, strain HOC1, stronger effect = lower value",0.0644 (active)
same,normalized growth,"S. cerevisiae deletion strains, locus YKL009W, strain mrt4, stronger effect = lower value",0.478 (active)
same,normalized growth,"S. cerevisiae deletion strains, locus YKL068W, stronger effect = lower value",0.977
same,normalized growth,"S. cerevisiae deletion strains, locus YKL085W, strain MDH1 (second series), stronger effect = lower value",0.906 (active)
same,normalized growth,"S. cerevisiae deletion strains, locus YKL085W, strain MDH1, stronger effect = lower value",0.906 (active)
same,normalized growth,"S. cerevisiae deletion strains, locus YKL160W, strain elf1, stronger effect = lower value",0.0627 (active)
same,normalized growth,"S. cerevisiae deletion strains, locus YKL190W, strain CNB1, stronger effect = lower value",0.0461 (active)
same,normalized growth,"S. cerevisiae deletion strains, locus YKR001C, strain vps1, stronger effect = lower value",0.0656 (active)
same,normalized growth,"S. cerevisiae deletion strains, locus YKR026C, strain gcn3, stronger effect = lower value",0.0624 (active)
same,normalized growth,"S. cerevisiae deletion strains, locus YKR091W, strain srl3, stronger effect = lower value",0.0577 (active)
same,normalized growth,"S. cerevisiae deletion strains, locus YLL001W, strain dnm1, stronger effect = lower value",0.0629 (active)
same,normalized growth,"S. cerevisiae deletion strains, locus YLL026W, stronger effect = lower value",0.0551 (active)
same,normalized growth,"S. cerevisiae deletion strains, locus YLL041C, strain sdh2, stronger effect = lower value",0.0558 (active)
same,normalized growth,"S. cerevisiae deletion strains, locus YLR027C, strain aat2, stronger effect = lower value",0.0552 (active)
same,normalized growth,"S. cerevisiae deletion strains, locus YLR039C, strain RIC1, stronger effect = lower value",0.0768 (active)
same,normalized growth,"S. cerevisiae deletion strains, locus YLR058C, strain SHM2, stronger effect = lower value",0.0478 (active)
same,normalized growth,"S. cerevisiae deletion strains, locus YLR102C, strain apc9, stronger effect = lower value",0.0634 (active)
same,normalized growth,"S. cerevisiae deletion strains, locus YLR113W, strain HOG1, stronger effect = lower value",0.126 (active)
same,normalized growth,"S. cerevisiae deletion strains, locus YLR221C, strain rsa3, stronger effect = lower value",0.058 (active)
same,normalized growth,"S. cerevisiae deletion strains, locus YLR258W, strain gsy2, stronger effect = lower value",0.0585 (active)
same,normalized growth,"S. cerevisiae deletion strains, locus YLR262C, strain YPT6 (second series), stronger effect = lower value",0.0721 (active)
same,normalized growth,"S. cerevisiae deletion strains, locus YLR262C, strain YPT6, stronger effect = lower value",0.0923 (active)
same,normalized growth,"S. cerevisiae deletion strains, locus YLR268W, strain sec22, stronger effect = lower value",0.0678 (active)
same,normalized growth,"S. cerevisiae deletion strains, locus YLR320W, strain mms22, stronger effect = lower value",0.0755 (active)
same,normalized growth,"S. cerevisiae deletion strains, locus YLR330W, strain CHS5, stronger effect = lower value",0.0516 (active)
same,normalized growth,"S. cerevisiae deletion strains, locus YLR342W, strain FKS1 (second series), stronger effect = lower value",0.0692 (active)
same,normalized growth,"S. cerevisiae deletion strains, locus YLR342W, strain FKS1, stronger effect = lower value",0.063 (active)
same,normalized growth,"S. cerevisiae deletion strains, locus YLR357W, strain rsc2, stronger effect = lower value",0.116 (active)
same,normalized growth,"S. cerevisiae deletion strains, locus YLR370C, strain arc18, stronger effect = lower value",0.0607 (active)
same,normalized growth,"S. cerevisiae deletion strains, locus YLR371W, strain rom2, stronger effect = lower value",0.0627 (active)
same,normalized growth,"S. cerevisiae deletion strains, locus YLR384C, strain iki3, stronger effect = lower value",0.057 (active)
same,normalized growth,"S. cerevisiae deletion strains, locus YLR418C, strain cdc73, stronger effect = lower value",0.0991 (active)
same,normalized growth,"S. cerevisiae deletion strains, locus YML016C, strain PPZ1, stronger effect = lower value",0.0482 (active)
same,normalized growth,"S. cerevisiae deletion strains, locus YML032C, strain rad52, stronger effect = lower value",0.0699 (active)
same,normalized growth,"S. cerevisiae deletion strains, locus YML120C, strain ndi1, stronger effect = lower value",0.0569 (active)
same,normalized growth,"S. cerevisiae deletion strains, locus YML124C, strain tub3, stronger effect = lower value",0.0596 (active)
same,normalized growth,"S. cerevisiae deletion strains, locus YMR058W, strain fet3, stronger effect = lower value",0.0607 (active)
same,normalized growth,"S. cerevisiae deletion strains, locus YMR078C, strain ctf18, stronger effect = lower value",0.071 (active)
same,normalized growth,"S. cerevisiae deletion strains, locus YMR125W, strain sto1, stronger effect = lower value",0.0789 (active)
same,normalized growth,"S. cerevisiae deletion strains, locus YMR129W, stronger effect = lower value",0.0564 (active)
same,normalized growth,"S. cerevisiae deletion strains, locus YMR205C, strain PFK2, stronger effect = lower value",0.0855 (active)
same,normalized growth,"S. cerevisiae deletion strains, locus YMR223W, strain ubp8, stronger effect = lower value",0.0651 (active)
same,normalized growth,"S. cerevisiae deletion strains, locus YMR231W, strain pep5, stronger effect = lower value",0.064 (active)
same,normalized growth,"S. cerevisiae deletion strains, locus YMR263W, strain SAP30, stronger effect = lower value",0.0566 (active)
same,normalized growth,"S. cerevisiae deletion strains, locus YMR307W, strain GAS1, stronger effect = lower value",0.0969 (active)
same,normalized growth,"S. cerevisiae deletion strains, locus YNL067W, strain RPL9B, stronger effect = lower value",0.0509 (active)
same,normalized growth,"S. cerevisiae deletion strains, locus YNL071W, strain lat1, stronger effect = lower value",0.0604 (active)
same,normalized growth,"S. cerevisiae deletion strains, locus YNL128W, strain TEP1, stronger effect = lower value",0.0651 (active)
same,normalized growth,"S. cerevisiae deletion strains, locus YNL153C, strain GIM3, stronger effect = lower value",0.0505 (active)
same,normalized growth,"S. cerevisiae deletion strains, locus YNL183C, strain NPR1, stronger effect = lower value",0.139 (active)
same,normalized growth,"S. cerevisiae deletion strains, locus YNL209W, strain ssb2, stronger effect = lower value",0.057 (active)
same,normalized growth,"S. cerevisiae deletion strains, locus YNL233W, strain BNI4, stronger effect = lower value",0.0552 (active)
same,normalized growth,"S. cerevisiae deletion strains, locus YNL248C, strain rpa49, stronger effect = lower value",0.075 (active)
same,normalized growth,"S. cerevisiae deletion strains, locus YNL250W, strain rad50, stronger effect = lower value",0.909
same,normalized growth,"S. cerevisiae deletion strains, locus YNL271C, strain bni1, stronger effect = lower value",0.607 (active)
same,normalized growth,"S. cerevisiae deletion strains, locus YNL298W, strain CLA4, stronger effect = lower value",0.0653 (active)
same,normalized growth,"S. cerevisiae deletion strains, locus YNL307C, strain MCK1, stronger effect = lower value",0.0676 (active)
same,normalized growth,"S. cerevisiae deletion strains, locus YNL322C, strain KRE1 (second series), stronger effect = lower value",0.0655 (active)
same,normalized growth,"S. cerevisiae deletion strains, locus YNL322C, strain KRE1, stronger effect = lower value",0.0467 (active)
same,normalized growth,"S. cerevisiae deletion strains, locus YNR049C, strain mso1, stronger effect = lower value",0.0617 (active)
same,normalized growth,"S. cerevisiae deletion strains, locus YNR052C, strain pop2, stronger effect = lower value",0.0607 (active)
same,normalized growth,"S. cerevisiae deletion strains, locus YOL006C, strain TOP1, stronger effect = lower value",0.107 (active)
same,normalized growth,"S. cerevisiae deletion strains, locus YOL012C, strain htz1",0.183 (active)
same,normalized growth,"S. cerevisiae deletion strains, locus YOL147C, strain pex11, stronger effect = lower value",0.0595 (active)
same,normalized growth,"S. cerevisiae deletion strains, locus YOR001W, strain rrp6, stronger effect = lower value",0.0681 (active)
same,normalized growth,"S. cerevisiae deletion strains, locus YOR061W, strain CKA2, stronger effect = lower value",0.0471 (active)
same,normalized growth,"S. cerevisiae deletion strains, locus YOR069W, strain VPS5, stronger effect = lower value",0.0468 (active)
same,normalized growth,"S. cerevisiae deletion strains, locus YOR070C, strain gyp1, stronger effect = lower value",0.0572 (active)
same,normalized growth,"S. cerevisiae deletion strains, locus YOR080W, strain dia2, stronger effect = lower value",0.0623 (active)
same,normalized growth,"S. cerevisiae deletion strains, locus YOR083W, strain WHI5, stronger effect = lower value",0.0615 (active)
same,normalized growth,"S. cerevisiae deletion strains, locus YOR106W, strain vam3, stronger effect = lower value",0.0675 (active)
same,normalized growth,"S. cerevisiae deletion strains, locus YOR136W, strain idh2, stronger effect = lower value",0.0708 (active)
same,normalized growth,"S. cerevisiae deletion strains, locus YOR144C, strain elg1, stronger effect = lower value",0.0593 (active)
same,normalized growth,"S. cerevisiae deletion strains, locus YOR184W, strain ser1, stronger effect = lower value",0.0744 (active)
same,normalized growth,"S. cerevisiae deletion strains, locus YOR231W, strain MKK1, stronger effect = lower value",0.0973 (active)
same,normalized growth,"S. cerevisiae deletion strains, locus YOR265W, strain rbl2, stronger effect = lower value",0.0543 (active)
same,normalized growth,"S. cerevisiae deletion strains, locus YOR270C, strain vph1, stronger effect = lower value",0.107 (active)
same,normalized growth,"S. cerevisiae deletion strains, locus YOR290C, strain snf2, stronger effect = lower value",0.0655 (active)
same,normalized growth,"S. cerevisiae deletion strains, locus YOR316C, strain cot1, stronger effect = lower value",0.0609 (active)
same,normalized growth,"S. cerevisiae deletion strains, locus YPL051W, strain arl3, stronger effect = lower value",0.0612 (active)
same,normalized growth,"S. cerevisiae deletion strains, locus YPL055C, strain LGE1, stronger effect = lower value",0.0688 (active)
same,normalized growth,"S. cerevisiae deletion strains, locus YPL078C, strain atp4, stronger effect = lower value",0.0665 (active)
same,normalized growth,"S. cerevisiae deletion strains, locus YPL106C, strain sse1, stronger effect = lower value",0.0968 (active)
same,normalized growth,"S. cerevisiae deletion strains, locus YPL240C, strain hsp82, stronger effect = lower value",0.0556 (active)
same,normalized growth,"S. cerevisiae deletion strains, locus YPL241C, strain CIN2, stronger effect = lower value",0.0486 (active)
same,normalized growth,"S. cerevisiae deletion strains, locus YPL256C, strain CLN2, stronger effect = lower value",0.124 (active)
same,normalized growth,"S. cerevisiae deletion strains, locus YPR119W, strain clb2, stronger effect = lower value",0.0667 (active)
same,normalized growth,"S. cerevisiae deletion strains, locus YPR141C, strain kar3, stronger effect = lower value",1.01
same,normalized growth,"S. cerevisiae deletion strains, locus YPR163C, strain tif3, stronger effect = lower value",0.0696 (active)
same,normalized growth,"S. cerevisiae deletion strains, locus YPR167C, strain met16, stronger effect = lower value",0.0625 (active)
same,normalized growth,"S. cerevisiae deletion strains, strain wtn01, stronger effect = lower value",0.0592 (active)
same,normalized growth,"S. cerevisiae strains, strain wild type, stronger effect = lower value",0.0489 (active)

# — PubChem BioAssay AID1159580 (chemical genetic matrix, 2015)
